15 compounds from the supplement of paper PMC9897528 can be followed below.

Unmarked numbers belong to inactive results.
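Also: conidia screened in RPMI 1640 medium under 5% CO2, growth read by spectrophotometer, medium with 0.5% DMSO serving as the untreated reference.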

The test deals with Scedosporium aurantiacum CBS 136046. Briefly: growth inhibition relative to DMSO control (OD600); higher = more antifungal activity, active = 80 or more; extreme values may be limits of the assay. As to conditions: 5 µM; 72 h; 37 °C.
As to `Cc1ncc([N+](=O)[O-])n1CC(C)O` (stereo not given), the growth inhibition is 22.7%.
For `O=C(Nc1ccc(Cl)c(C(F)(F)F)c1)C(CCCl)C(=O)Nc1ccc(Cl)c(C(F)(F)F)c1`, the growth inhibition was 0%.
Turning to `COc1cc(C2C3=C(CC(C)(C)CC3=O)Nc3ccccc3N2C(C)=O)ccc1OCc1ccccc1` (stereo not given), the growth inhibition is 0.481%.
The figure for `Cc1cc(-c2ccccc2)c(C(=O)C(=O)Nc2ccc(N3CCN(c4ncc(F)cn4)CC3)cc2)n1C` is 81.8% (active).
Turning to `CN(O)C(=O)c1cc2c(CN3CCC[C@H]3C(N)=O)cn(Cc3ccc(F)cc3)c2cn1`, the growth inhibition was 1.58%.
`Cc1ccc(NC(=O)c2cc(Cl)ccc2O)cc1`: the growth inhibition is 4.62%.
With `N=c1n(CCN2CCCCC2)c2ccccc2n1CC(O)COc1ccc(Cl)cc1Cl` (stereo not given), the growth inhibition is 25.3%.
Under `CC(C)N(c1cc(-c2ccccc2)sc1C(=O)O)C(=O)[C@H]1CC[C@H](C)CC1` stands 16.1%.
In the case of `CC(Oc1ccc(Cl)cc1Cl)C(=O)NCc1ccc2c(c1)OCO2` (stereo not given), the growth inhibition was 17.5%.
On to `COCCn1cnc2c(O)nc(Nc3ccccc3)nc21`, for which the growth inhibition was 5.59%.
The figure for `CCc1c(O)nc2ccc(F)cc2c1OCC1CCC1` is 23.8%; for `FC(F)(F)c1cc(C(F)(F)F)c2ccc3nc(-c4nnco4)cn3c2n1` it is 4.29%.
On to `Nc1nc(F)nc2c1ncn2[C@H]1O[C@@H](CO)[C@H](O)[C@@H]1O`, for which the growth inhibition is 33.8%.
As for `Fc1ccc(-c2nc(-c3c[nH]c4ccc(Br)cc34)[nH]c2-c2ccc(F)cc2)cc1`, the growth inhibition is 28.1%.
`CC1(C)[C@H](C(=O)O)N2C(=O)C[C@H]2S1(=O)=O`: the growth inhibition is 0%.
